Consider 18 molecules from PubChem BioAssay (Tox21).

Values without a mark were called inactive. Records with an inconclusive call do not appear. Activity calls are given as the source filed them. Unless noted, calls come from the whole dose curve; as a rule, active = well fitted curve in the direction sought with a large enough effect in the repeat runs; inconclusive = weak or mixed curves; inactive = no such curve, though single readings can be large; an effect the other way counts as inactive or inconclusive.

Assay [1] can be described thus: qHTS assay for small molecule agonists of the p53 signaling pathway (AID 651631; calls by dose curve; note: nearly all actives have a fitted effect of over 15% in size). In outline: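 HCT-116 cells carrying a stable p53 response element–beta-lactamase reporter were plated, rested 5 h at 37 °C, then exposed to compound in DMSO for 16 h at 37 °C; reporter activity was read as FRET substrate fluorescence after 2 h at room temperature.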
Assay [2] can be described thus: qHTS assay for small molecules that induce genotoxicity in human embryonic kidney cells expressing luciferase-tagged ATAD5 (AID 651632). Note: nearly all actives have a fitted effect of over 15% in size. An outline of the steps:
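Reporter cells (HEK293T) express luciferase-tagged ATAD5, a protein that accumulates after DNA damage. Treat 16 hr at 37C/5% CO2, add Amplite, wait 30 min at RT, and read luminescence.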

A short description of assay [3]: qHTS assay for small molecule agonists of the p53 signaling pathway - cell viability (AID 651633; calls by dose curve; note: series mostly up to about 83 µM; nearly all actives have a fitted effect of over 30% in size). An outline of the steps:
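p53RE-bla cells, seeded at 4,000 per well and rested 5 h at 37 C/5% CO2, received compounds in DMSO for 16 h at 37 C. CellTiter-Glo was then added, and luminescence was read after 30 min at room temperature to gauge cytotoxicity.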
In general terms: qHTS replaces the single test concentration by a dilution series.

Assay [4] can be described thus: qHTS assay for small molecules that induce genotoxicity in human embryonic kidney cells expressing luciferase-tagged ATAD5 - cell viability (AID 651634; calls by dose curve; note: nearly all actives have a fitted effect of over 25% in size; note: potency is the fitted concentration of half-maximal effect). An outline of the steps: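 Seeding of 2,000 HEK293T ATAD5-luciferase cells per well preceded pin-tool compound transfer. Plates sat 15.5 hr at 37C under 5% CO2, then fluorescence was read after 30 min with CellTiter-Fluor.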

Assay [5] in a line: qHTS assay to test for compound auto fluorescence at 590 nm (red) in HepG2 cells (AID 720674). An outline of the steps:
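Compound auto-fluorescence is scored relative to Rose Bengal sodium, measured at 540/590 nm in live HepG2 cultures after 1 hr compound contact (37 C, 5% CO2).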

Assay [6] is described as follows: qHTS assay to test for compound auto fluorescence at 535 nm (green) in HepG2 cells (AID 720675).
The nature of assay [7]: qHTS assay to test for compound auto fluorescence at 460 nm (blue) in HEK293 cells (AID 720678). An outline of the steps:
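Cells were seeded and left to adhere for 4-5 hr at 37C. Compounds were then pin-transferred. After an overnight incubation at 37C under 5% CO2, intrinsic fluorescence at 405/460 nm was measured and referenced to triamterene.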

The nature of assay [8]: qHTS assay to test for compound auto fluorescence at 590 nm (red) in HEK293 cells (AID 720679). In outline: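 Each well held 2,000 HEK293 cells in medium containing 10% dialyzed FBS. Following 4-5 hr attachment at 37C, 23 nL test compound or DMSO was added; plates sat overnight, and red fluorescence (540/590nm) was recorded.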
Assay [9] in a line: qHTS assay for small molecule disruptors of the mitochondrial membrane potential - cell viability (AID 720634; calls by dose curve;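 note: human HepG2 liver cancer cells; series mostly up to about 83 µM; nearly all actives have a fitted effect of over 20% in size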). In outline:
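Measuring cytotoxicity alongside mitochondrial potential, the screen quantified ATP by luminescence in HepG2 cells after 1 hr compound incubation and a 30 min room-temperature CellTiter-Glo step.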

Assay [10] is described as follows: qHTS assay for small molecule disruptors of the mitochondrial membrane potential (AID 720635). An outline of the steps:
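HepG2 cells (2,000/well) attached overnight at 37C, then took compound for 1 hr at 37C, 5% CO2. Mito-MPS dye was added for 30 min; fluorescence was read at 490/535 nm (monomers) and 540/590 nm (aggregates).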
% is set by controls: 0 for no effect and ±100 for the full control effect.

Regarding `C1=CCC2CC=CC2C1` (stereo unspecified), the Potency result in assay [1], in assay [2], in assay [3], in assay [4] and in [7] was “inactive” in each case. Also, the molecule was classed as inactive in assay [5], in assay [6] and in assay [8].
For the molecule `Cc1ccc(N(CCO)CCO)cc1`, the Potency entry in assay [1], in assay [2], in assay [3] and in [4] was “inactive” throughout. The call in assay [9], in assay [5] and in assay [8] was inactive.
For the molecule `CC(C)CC(O)CC(C)C`, the Potency result in [1], in [2], in [3], in assay [4] and in [7] was “inactive” in each case. Besides, the molecule was classed as inactive in assay [9], in assay [5], in assay [6] and in [8].
In the case of `CCc1ccc(C)cc1`, the Potency result in assay [1], in assay [2], in [3], in assay [4] and in assay [7] was “inactive” throughout. Besides, the result in assay [9], in assay [5], in [6] and in assay [8] was inactive.
With `CC1C(C)(C)C2=C(C(=O)CCC2)C1(C)C` (stereo unspecified), the Potency result in assay [1], in [2], in assay [3] and in [4] was “inactive” throughout. Moreover, the molecule was classed as inactive in [5], in assay [6] and in assay [8].
Regarding `CCN(CC)CCOC(=O)C(c1ccccc1)c1ccccc1`, the Potency result in assay [1], in [2], in assay [3], in assay [4] and in [7] was “inactive” in each case. Further, the result in [9], in assay [5] and in assay [8] was inactive.
Take `O=C(O)CN1C(=O)c2cccc3cccc(c23)C1=O`: the Potency entry in assay [1], in [2], in assay [3], in assay [4] and in assay [7] was “inactive” in each case. Moreover, the call in assay [9], in assay [5], in assay [6] and in assay [8] was inactive.
Turning to `O=S(=O)(Cl)c1c(Cl)cccc1Cl`, the Potency result in assay [1], in [2], in assay [3], in assay [4] and in assay [10] was “inactive” each time. In addition, the result in assay [5], in assay [6] and in assay [8] was inactive.
As for `N[C@@H](Cc1cc(I)c(O)c(I)c1)C(=O)O`, the Potency entry in assay [1], in [2], in assay [3] and in [4] was “inactive” each time. The molecule was classed as inactive in assay [5], in [6] and in assay [8].
`CCN(CC)C(=O)N1CCN(C)CC1`: the Potency entry in [1], in assay [2], in assay [4] and in [10] was “inactive” in each case. For the same molecule, in [9], the call was inactive. Further, in assay [5], the fluorescence, relative to Rose Bengal is 0.12% [at 18.6 µM]. Moreover, in assay [6], the fluorescence, % of fluorescein control is -0.0715% [at 18.6 µM]. In assay [7], the fluorescence, % of triamterene is -0.217% [at 18.6 µM]. In [8], the fluorescence, % of fluorescent control is 0.0039% [at 18.6 µM].
Consider `CNc1c2c(nn1C)CCCC2`, for which the Potency result in assay [1], in assay [2], in assay [3] and in assay [4] was “inactive” in each case. The call in assay [5], in assay [6] and in assay [8] was inactive.
For the molecule `CCC(CO)(CO)CO`, the Potency entry in [1], in [2], in assay [4] and in assay [7] was “inactive” each time. The molecule was classed as inactive in assay [5] and in [8].
With `CC(=O)NCCO`, the Potency result in [1], in [2], in [4], in assay [10] and in assay [7] was “inactive” throughout. Also, the outcome in assay [9], in assay [5], in [6] and in assay [8] was inactive.
In the case of `CCN(Cc1cccc(S(=O)(=O)O)c1)c1ccc(C(=C2C=CC(=[N+](CC)Cc3cccc(S(=O)(=O)O)c3)C=C2)c2ccccc2S(=O)(=O)[O-])cc1`, the Potency result in assay [1], in assay [2] and in [7] was “inactive” in each case. The Potency in assay [4] is 15.4 µM (active). Besides, the molecule was classed as inactive in [5], in [6] and in assay [8].
For the molecule `CCC(=O)OCc1ccc(OC)cc1`, the Potency result in [1], in assay [2], in [4], in [10] and in assay [7] was “inactive” throughout. Besides, the call in assay [9], in assay [5], in assay [6] and in [8] was inactive.
Take `COc1ccc(N)c([N+](=O)[O-])c1`: the Potency entry in assay [1], in assay [2], in [3], in assay [10] and in assay [7] was “inactive” each time. In addition, the outcome in assay [9], in [5], in assay [6] and in assay [8] was inactive.
As for `CC(=O)N[C@@H](Cc1ccc(O)cc1)C(=O)O`, the Potency entry in [1], in assay [3], in [4], in [10] and in assay [7] was “inactive” throughout. The result in [9], in assay [5], in assay [6] and in assay [8] was inactive.
For the molecule `CCCCCCC(O)CCCCCCCCCCC(=O)OC` (stereo unspecified), the Potency result in assay [1], in assay [3], in assay [4], in assay [10] and in [7] was “inactive” in each case. The outcome in assay [9], in [5], in assay [6] and in [8] was inactive.
